Results on nine compounds are retold here after PubChem BioAssay (Tox21).

Molecules are shown by their SMILES. Unmarked numbers belong to inactive results. Records with an inconclusive call do not appear. The source made the active and inactive calls. Unless noted, calls follow the shape of the dose curve; as a rule, active = well fitted curve in the direction sought with a large enough effect in the repeat runs; inconclusive = weak or mixed curves; inactive = no such curve, though single readings can be large; an effect the other way counts as inactive or inconclusive.

A short description of assay [1]: qHTS assay for small molecule agonists of the p53 signaling pathway (AID 651631; calls by dose curve; also: nearly all actives have a fitted effect of over 15% in size). In short, it runs like this: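 HCT-116 cells carrying a beta-lactamase reporter under p53 response elements were dosed with compound for 16 h at 37 °C. LiveBLAzer B/G FRET substrate was then added for 2 h at room temperature, and fluorescence intensity was read to detect pathway agonism.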
A general note: Quantitative high-throughput screening tests each substance at several concentrations.

Assay [2] is described as follows: qHTS assay for small molecule agonists of the p53 signaling pathway - cell viability (AID 651633; calls by dose curve;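 also: p53RE-bla HCT reporter cells with a stable beta-lactamase p53 reporter; nearly all actives have a fitted effect of over 30% in size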). Put shortly: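 p53RE-bla cells were treated with compound for 16 hours at 37 C. Cytotoxicity was then measured as CellTiter-Glo luminescence after 30 min at room temperature.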
A short description of assay [3]: qHTS assay for small molecules that induce genotoxicity in human embryonic kidney cells expressing luciferase-tagged ATAD5 - cell viability (AID 651634; calls by dose curve; also: nearly all actives have a fitted effect of over 25% in size; also: potency is read from the fitted curve at half-maximal effect). In short, it runs like this:
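Seeding of 2,000 HEK293T ATAD5-luciferase cells per well preceded pin-tool compound transfer. Plates sat 15.5 hr at 37C under 5% CO2, then fluorescence was read after 30 min with CellTiter-Fluor.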

Assay [4] in a line: qHTS assay for small molecule disruptors of the mitochondrial membrane potential - cell viability (AID 720634; calls by dose curve;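 also: human HepG2 liver cancer cells; nearly all actives have a fitted effect of over 20% in size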). In short, it runs like this:
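Measuring cytotoxicity alongside mitochondrial potential, the screen quantified ATP by luminescence in HepG2 cells after 1 hr compound incubation and a 30 min room-temperature CellTiter-Glo step.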

The nature of assay [5]: qHTS assay to test for compound auto fluorescence at 590 nm (red) in HepG2 cells (AID 720674). Put shortly: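 Fluorescence at 590 nm emission following 540 nm excitation was recorded from HepG2 wells one hour after compound transfer, with DMSO-only wells as vehicle and Rose Bengal sodium equivalency as the scale.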
Assay [6] is described as follows: qHTS assay to test for compound auto fluorescence at 535 nm (green) in HepG2 cells (AID 720675).
Assay [7] in a line: qHTS assay to test for compound auto fluorescence at 460 nm (blue) in HEK293 cells (AID 720678). Put shortly: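 HEK293, 2,000 cells/well, 10% dialyzed FBS; attach 4-5 hr 37C; pin compound or DMSO; o/n 37C/5% CO2; fluorescence 405/460 nm; triamterene-equivalent units.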
Assay [8] in a line: qHTS assay to test for compound auto fluorescence at 590 nm (red) in HEK293 cells (AID 720679). In short, it runs like this:
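Intensity at 540nm excitation and 590nm emission is reported as Rose Bengal sodium-equivalent autofluorescence. Measurements followed overnight exposure (37C, 5% CO2) of HEK293 cells, 2,000 per well, to 23 nL compound.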

The nature of assay [9]: qHTS assay to test for compound auto fluorescence at 535 nm (green) in HEK293 cells (AID 720680).
Assay [10] in a line: qHTS assay to test for compound auto fluorescence at 460 nm (blue) in HEK293 cell free culture (AID 720681). Put shortly:
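Compounds were added to cell-free DMEM with 10% FBS and fluorescence read directly. The blue channel used 405 nm excitation and 460 nm emission, with triamterene as the reference fluorophore.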

A short description of assay [11]: qHTS assay to test for compound auto fluorescence at 535 nm (green) in HEK293 cell free culture (AID 720682). In short, it runs like this: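 Green-label autofluorescence (485 nm excitation, 535 nm emission) measured on compound added to cell-free culture medium (DMEM, 10% FBS). Output is expressed relative to fluorescein.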
Assay [12] can be described thus: qHTS assay to test for compound auto fluorescence at 590 nm (red) in HEK293 cell free culture (AID 720683). In short, it runs like this:
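Cell-free wells of DMEM with 10% FBS received compound, and intrinsic fluorescence was read at excitation/emission 540/590 nm. Values expressed as equivalence to Rose Bengal sodium.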

Assay [13] in a line: qHTS assay to test for compound auto fluorescence at 590 nm (red) in HepG2 cell free culture (AID 720684). In short, it runs like this:
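Compounds are added to culture medium (MEM, 10% FBS) lacking cells, then fluorescence is read at excitation 540 nm, emission 590 nm, with Rose Bengal sodium as the equivalency standard.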

Assay [14] is described as follows: qHTS assay to test for compound auto fluorescence at 460 nm (blue) in HepG2 cell free culture (AID 720685). Put shortly: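 Compound (23 nL) or DMSO pinned into cell-free MEM with 10% FBS; blue fluorescence read at 405/460 nm excitation/emission, expressed as auto-fluorescence equivalency to triamterene.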
Assay [15] is described as follows: qHTS assay to test for compound auto fluorescence at 535 nm (green) in HepG2 cell free culture (AID 720686).
Assay [16] in a line: qHTS assay to test for compound auto fluorescence at 460 nm (blue) in HepG2 cells (AID 720687). In short, it runs like this:
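HepG2 cells in MEM with 10% FBS, attached overnight at 37 C, were exposed to compound or DMSO for 1 hr at 37 C, 5% CO2. Blue fluorescence was read at 405/460 nm, with triamterene as reference fluorophore.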

Assay [17] addresses Glucocorticoid receptor (Homo sapiens) (UniProt P04150). Briefly: qHTS assay to identify small molecule agonists of the glucocorticoid receptor (GR) signaling pathway (AID 720691; active = well fitted activation curve with a large enough effect in the signal ratio in the repeat runs, not every such curve was filed as active; the % refers to the signal ratio). The note with it: GR-bla HeLa, beta-lactamase reporter ratio, 18 h; activation: at 62.4 µM (top of the series). In short, it runs like this: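 Reporter read-out: fluorescence intensity following 2 h room-temperature LiveBLAzer B/G FRET substrate loading. Prior step: GR-bla HeLa cells held 4 h, then treated 18 h at 37 C.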

The target is the same in assay [18]. Briefly: qHTS assay to identify small molecule antagonists of the glucocorticoid receptor (GR) signaling pathway (AID 720692; active = well fitted inhibition curve with a large enough effect in the signal ratio in the repeat runs, not every such curve was filed as active; the % refers to the signal ratio). Put shortly:
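Dexamethasone (5 nM final) stimulated a stably integrated GRE-beta-lactamase reporter in HeLa cells during 18 h co-incubation with compounds; signal was quantified as fluorescence intensity of B/G FRET substrate after 2 h.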

Assay [19] in a line: qHTS assay for small molecule disruptors of the mitochondrial membrane potential (AID 720635). Also: potency is read from the fitted curve at half-maximal effect. Put shortly: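 HepG2 cells exposed to compound 1 hr at 37C, then Mito-MPS dye 30 min. Ratio read of aggregate (540/590 nm) versus monomer (490/535 nm) fluorescence.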

Chain of Glucocorticoid receptor (Homo sapiens) (P04150 whole entry, looked up): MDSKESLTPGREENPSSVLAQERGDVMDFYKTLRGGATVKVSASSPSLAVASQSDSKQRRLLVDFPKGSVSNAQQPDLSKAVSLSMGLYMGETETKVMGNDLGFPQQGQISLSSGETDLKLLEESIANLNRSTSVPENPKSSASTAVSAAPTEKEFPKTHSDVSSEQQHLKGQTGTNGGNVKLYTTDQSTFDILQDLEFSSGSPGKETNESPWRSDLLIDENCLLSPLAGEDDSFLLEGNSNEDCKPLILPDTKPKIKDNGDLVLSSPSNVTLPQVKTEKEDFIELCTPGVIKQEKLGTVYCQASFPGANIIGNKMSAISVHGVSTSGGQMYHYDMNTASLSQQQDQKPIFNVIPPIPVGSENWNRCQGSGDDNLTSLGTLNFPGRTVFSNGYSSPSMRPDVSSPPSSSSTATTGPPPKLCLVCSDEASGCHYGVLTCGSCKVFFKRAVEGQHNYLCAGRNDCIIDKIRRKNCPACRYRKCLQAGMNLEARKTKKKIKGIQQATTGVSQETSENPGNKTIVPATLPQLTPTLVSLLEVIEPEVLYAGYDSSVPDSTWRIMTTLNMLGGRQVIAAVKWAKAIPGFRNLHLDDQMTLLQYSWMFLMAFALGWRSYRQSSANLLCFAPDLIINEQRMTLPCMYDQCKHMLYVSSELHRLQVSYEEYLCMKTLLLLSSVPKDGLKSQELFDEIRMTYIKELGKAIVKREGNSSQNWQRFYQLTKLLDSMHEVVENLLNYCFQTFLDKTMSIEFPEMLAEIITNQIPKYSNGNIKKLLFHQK

As to `CCCCCC(N)=O`, the Potency result in assay [1], in [2], in assay [3] and in assay [4] was “inactive” throughout. In addition, the outcome in [5], in assay [6], in assay [7], in assay [8], in assay [9] and in assay [10] was inactive. Further, the outcome in assay [11], in assay [12], in [13], in [14] and in assay [15] was inactive.

On to `C[Si](O[Si](C)(C)C)O[Si](C)(C)C`, for which the Potency entry in [1], in assay [2], in assay [3], in [4], in [17] and in assay [18] was “inactive” each time. For the same compound, the outcome in assay [5], in assay [6], in assay [7], in [8], in assay [9] and in [10] was inactive. Also, the compound was classed as inactive in assay [11], in assay [12], in assay [13], in [14] and in assay [16].

Consider `CCC(O)OCCCOC` (stereo unspecified), for which the Potency result in assay [1], in [2], in assay [3], in [4], in assay [19] and in assay [17] was “inactive” in each case. The Potency result in assay [18] was “inactive”. The result in assay [5], in assay [6], in assay [7], in [9], in assay [10] and in assay [11] was inactive. For the same compound, the compound was classed as inactive in [12], in [13] and in assay [14].

For `COc1cc(Cc2cnc(N)nc2N)cc(OC)c1OC`, the Potency entry in assay [1], in [2], in assay [4], in assay [17] and in assay [18] was “inactive” in each case. The compound was classed as inactive in assay [5], in [6], in [7], in assay [8], in assay [9] and in [10]. Besides, the compound was called inactive in assay [11], in assay [12], in assay [13], in assay [14], in [15] and in assay [16].

For the compound `CC(C)(C)[C@@H](O)[C@@H](Cc1ccc(Cl)cc1)n1cncn1`, the Potency result in assay [1], in [2], in assay [3], in assay [4], in assay [17] and in [18] was “inactive” in each case. The outcome in assay [5], in [6], in assay [7], in assay [9], in [10] and in assay [11] was inactive. Besides, the outcome in assay [12] and in assay [13] was inactive.

As to `Nc1cc([N+](=O)[O-])ccc1O`, the Potency result in [1], in assay [2], in assay [4], in [17] and in [18] was “inactive” throughout. Further, the Potency in assay [3] was 24.3 µM (active); in assay [19], 27.3 µM (active). Moreover, the compound was called inactive in [5], in assay [6], in assay [7], in assay [8], in [9] and in assay [10]. For the same compound, the result in assay [11], in assay [12], in assay [13], in [14], in assay [15] and in [16] was inactive.

On to `CCCCCCCCCCCCCCCO`, for which the Potency entry in assay [1], in assay [2] and in assay [3] was “inactive” throughout. Also, the result in assay [5], in assay [6], in assay [7], in assay [9], in assay [10] and in [11] was inactive. Besides, the result in assay [12], in [13], in assay [15] and in assay [16] was inactive.

Consider `CCCCC(CC)CO` (stereo unspecified), for which the Potency result in [1], in assay [2], in [3], in assay [4], in assay [19] and in [17] was “inactive” throughout. Also, in assay [18], the Potency entry was “inactive”. In addition, the result in assay [5], in assay [6], in assay [7], in assay [8], in assay [9] and in assay [10] was inactive. The outcome in assay [11], in [12], in assay [13], in assay [14] and in [16] was inactive.

As to `Nc1ccccc1[N+](=O)[O-]`, the Potency result in assay [1], in assay [2], in assay [3], in assay [4], in assay [17] and in [18] was “inactive” throughout. Besides, the Potency in assay [19] was 48.6 µM (active). For the same compound, the call in assay [5], in [6], in [7], in assay [8], in assay [9] and in assay [10] was inactive. Moreover, the compound was classed as inactive in assay [11], in assay [12], in assay [13] and in assay [16].
